# The supplement of paper PMC3334620
# The full ranking holds about 33,000 sequences; the median of “E-score (-0.5 to 0.5)” is about -0.054, and the highest 2% start at about 0.39. Many of the other results were omitted from the sample, so the highest values are more common in it than they were.
# Target: Ylr278c (UniProt Q05854)
# Assay: PBM E-score (8-mer binding enrichment) (E-score (-0.5 to 0.5)); higher = stronger / more preferred TF binding
# Conditions: protein concentration: 200 nM; construct: GST-DNA-binding domain
# How it was run: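 Detection of bound protein used fluorescent anti-GST, with scans normalised by masliner. The proteins were GST-tagged yeast transcription factors applied at about 100-200 nM to universal all-10-mer Agilent arrays made double-stranded by primer extension. Each ungapped eight-base word, pooled with its reverse complement, was scored with an E-score from the Universal PBM Analysis Suite.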
# Chain of UniProt Q05854 (Q05854 whole entry): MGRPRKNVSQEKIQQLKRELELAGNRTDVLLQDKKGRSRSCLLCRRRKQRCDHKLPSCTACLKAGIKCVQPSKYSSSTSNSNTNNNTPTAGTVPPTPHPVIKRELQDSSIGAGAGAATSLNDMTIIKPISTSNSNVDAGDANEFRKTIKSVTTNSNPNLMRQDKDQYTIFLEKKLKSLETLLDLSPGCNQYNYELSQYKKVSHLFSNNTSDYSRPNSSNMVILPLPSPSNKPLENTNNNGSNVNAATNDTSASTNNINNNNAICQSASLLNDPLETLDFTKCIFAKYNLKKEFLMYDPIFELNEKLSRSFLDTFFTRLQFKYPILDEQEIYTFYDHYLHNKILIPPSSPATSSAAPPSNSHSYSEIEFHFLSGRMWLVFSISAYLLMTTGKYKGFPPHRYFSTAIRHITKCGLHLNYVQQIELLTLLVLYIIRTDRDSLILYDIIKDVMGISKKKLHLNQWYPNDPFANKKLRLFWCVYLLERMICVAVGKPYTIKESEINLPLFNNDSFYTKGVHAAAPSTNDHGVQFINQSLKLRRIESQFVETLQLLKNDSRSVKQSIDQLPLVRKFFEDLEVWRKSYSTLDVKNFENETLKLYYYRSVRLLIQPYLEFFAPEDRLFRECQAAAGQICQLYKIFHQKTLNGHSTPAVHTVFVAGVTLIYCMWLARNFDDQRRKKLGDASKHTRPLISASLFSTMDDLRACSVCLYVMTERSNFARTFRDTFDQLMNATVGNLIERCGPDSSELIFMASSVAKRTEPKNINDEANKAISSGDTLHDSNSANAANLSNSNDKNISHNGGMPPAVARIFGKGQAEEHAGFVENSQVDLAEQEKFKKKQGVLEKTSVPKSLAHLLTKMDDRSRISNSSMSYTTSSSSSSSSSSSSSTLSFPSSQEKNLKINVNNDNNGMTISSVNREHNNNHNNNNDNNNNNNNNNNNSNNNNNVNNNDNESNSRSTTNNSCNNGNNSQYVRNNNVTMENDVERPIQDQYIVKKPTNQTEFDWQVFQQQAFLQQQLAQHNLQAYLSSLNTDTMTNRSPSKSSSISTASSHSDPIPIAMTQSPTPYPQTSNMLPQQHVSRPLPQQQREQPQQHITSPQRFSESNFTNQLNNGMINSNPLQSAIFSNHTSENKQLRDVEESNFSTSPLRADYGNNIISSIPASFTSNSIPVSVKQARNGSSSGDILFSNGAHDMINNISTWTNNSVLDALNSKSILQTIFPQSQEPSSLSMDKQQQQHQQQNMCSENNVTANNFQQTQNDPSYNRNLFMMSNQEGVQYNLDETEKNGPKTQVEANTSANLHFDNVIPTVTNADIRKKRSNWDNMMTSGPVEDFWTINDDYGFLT
row,Sequence,PBM E-score
1,AATTAACA,-0.128
2,ACTATTGC,0.0531
3,CCCGGCGA,0.326
4,AAAAGCCC,0.151
5,ACCTCCTG,-0.253
6,ACCCGGGC,0.273
7,GGAGTTAC,0.399
8,ATAGTCAG,-0.158
9,AACGGACT,0.328
10,AAGCCTCC,0.0849
11,GCTCCATA,-0.175
12,ATTGGCAC,-0.247
13,CCGGAGAG,0.456
14,TCGGTCAA,0.0369
15,AGTATCTG,-0.207
16,GAGGAGTA,0.0495
17,ACAACTCC,0.295
18,AGGTTGGG,-0.122
19,ACCAGAGT,-0.219
20,ACTCCGGA,0.494
21,AGGCTCCG,0.39
22,ACGATTTA,0.0466
23,AACGGGCA,-0.0928
24,CCTCCGAC,0.405
25,AGCAATCG,-0.0973

row,Sequence,PBM E-score
1,CCGAGACG,0.134
2,ACACGGAA,0.288
3,CCATCAGC,-0.0147
4,CAAGTCCG,0.455
5,CAACACTC,0.133
6,AGCTCCGG,0.458
7,GCGTCGGA,0.438
8,ACCGGCGC,0.351
9,CTCAGCCA,-0.0917
10,ATCCTCAG,0.0306
11,CCAACTGG,-0.22
12,GAAGCGGC,0.125
13,CCTTCGGC,0.112
14,ATCCGAAA,0.368
15,CGTCCAGC,-0.233
16,CCTCCTGC,-0.182
17,AATCCCCA,-0.0702
18,TGCGGACA,0.356
19,ATGGGAGA,-0.309
20,ACCCCGAG,0.319
21,CCTAAGAA,-0.261
22,ATTCCGAC,0.451
23,AAACTCCG,0.496
24,AGCGGATA,0.287
25,GGGAGCGA,-0.116

row,Sequence,PBM E-score
1,GGACCGCA,0.238
2,CCCCAGAA,0.00338
3,CCTGTGGC,-0.166
4,GCGCCGGA,0.432
5,AGGTCCCA,-0.224
6,GAAATCGC,0.214
7,CATCCGAC,0.289
8,CACCGGTC,0.183
9,ATGGATGC,-0.0459
10,ATAACTGG,-0.0346
11,AGGAACTA,-0.0554
12,CATCCCGG,0.342
13,ACCCGGTA,0.161
14,CAATCCGG,0.393
15,ATTATCCA,-0.155
16,AGGGGTTC,0.0104
17,CTGAGGCC,0.115
18,CACTAAAG,-0.169
19,ATCGGAGC,0.458
20,GATCCGAC,0.285
21,AACTCCCG,0.365
22,ACGGAGCG,0.396
23,CAACCCCG,0.397
24,ACCGGTAT,0.277
25,CGCGCTTA,0.0847

row,Sequence,PBM E-score
1,GGGAGTCA,-0.00639
2,CAACTCCA,0.0206
3,AGACGGAT,0.176
4,CTGCAACC,-0.27
5,ACTCAAAG,-0.129
6,CATTCCGG,0.384
7,CCGGACCC,0.391
8,GATTCCAA,-0.116
9,CGGACATA,0.454
10,AGACAGTC,-0.129
11,ACCGGGAA,0.352
12,CCTCGGCA,0.25
13,TAGGGACA,-0.0143
14,CTGGGTCC,0.0219
15,GGCCGACA,0.248
16,CCGGATCA,0.385
17,CGCTCTAG,-0.113
18,GCTTTCCA,-0.0584
19,CTGGCGGC,0.207
20,AGTCTTTG,-0.289
21,CCCCGCAA,0.225
22,GAAACCTC,0.0208
23,CCAAAGCA,-0.107
24,ACCGCTAG,-0.19
25,TACGGTCA,0.0722

row,Sequence,PBM E-score
1,GCACTAGA,-0.16
2,AGCAGACG,-0.00216
3,ACACCACT,-0.0175
4,ATTCAAGG,-0.282
5,CTACGGAA,0.197
6,AATCCGAG,0.288
7,GGCCCGCA,0.188
8,CTTTCCGC,0.332
9,CGTATATA,-0.111
10,GGCGGACC,0.413
11,AGGGAGAT,-0.207
12,AACCGGGG,0.321
13,CGACTCAA,0.0186
14,CCCGCCGG,0.384
15,CCTCGGAG,0.456
16,CCGGAGAC,0.444
17,CTACGGCC,0.123
18,TCCCTGAA,-0.217
19,ATCGGCGA,0.327
20,GCTAAGAC,-0.0188
21,CCCAATAA,-0.0977
22,CCTACAGA,-0.256
23,AGTCCAAA,-0.107
24,CCTCCGGA,0.467
25,ATCGGCGG,0.42

row,Sequence,PBM E-score
1,ATAGTGGC,-0.179
2,CCGGAGTA,0.485
3,CGGAGTGC,0.438
4,AGGACTCC,0.0662
5,CCAGTAGG,-0.101
6,TAGTCATA,-0.145
7,GGCCGATA,0.3
8,GGGACCGA,0.164
9,ACCCTAAG,-0.173
10,AGTTGGTA,-0.238
11,ATATTCCG,0.43
12,AATGCATT,-0.0548
13,GAACTACC,0.0269
14,CACTCCTG,-0.0899
15,CGTCCGAC,0.243
16,AGTCAGTA,0.00611
17,ATTGTCCA,-0.113
18,CATTGTCC,0.314
19,AGCCTACA,-0.0936
20,TACGCGAA,-0.0238
21,ACGGCGGC,0.167
22,CCCACGGA,0.359
23,CGGCCGAC,0.309
24,GTGGGAAC,-0.189
25,GAACCGGA,0.426

row,Sequence,PBM E-score
1,TATTCCGA,0.453
2,ATCTGAAA,-0.039
3,CGAGACCG,0.233
4,ACGGAGCT,0.395
5,ATTTCCGC,0.397
6,GTCCGCAC,0.308
7,TCCTCCGA,0.43
8,GGCCCGTA,0.173
9,ATTCTCCG,0.474
10,GTTCGGGA,0.277
11,AAAAGCCT,-0.224
12,ACCCGGAC,0.396
13,CATTCCTA,-0.212
14,ATGAGCCC,-0.138
15,AAGTCCGA,0.483
16,GTTCTTCA,-0.192
17,CCACCGGC,0.295
18,AGGAGGAG,-0.212
19,CGGCCGAG,0.279
20,ACCTCCTA,-0.101
21,ACCGCGGG,0.299
22,CCCTTTCG,0.116
23,AAATCTTA,-0.149
24,AAACACCT,-0.135
25,ATCGGATC,0.33

row,Sequence,PBM E-score
1,AAGATTCT,-0.242
2,GTCCGCGA,0.313
3,AACCCCGC,0.41
4,ATCGCCGA,0.373
5,CCCAACAA,-0.0374
6,ATGGTCAC,-0.0597
7,AGGCACTG,-0.178
8,GGCCTTAA,-0.0388
9,CCGCGGGC,0.367
10,GACTTTCC,0.137
11,CACGGAAG,0.228
12,GCCCCGGC,0.259
13,AATTTCCC,0.114
14,CGGAAAAA,0.446
15,CCTGACTA,-0.0923
16,CACCCCGA,0.29
17,ACAAACTC,0.155
18,TGTCCGAA,0.407
19,ATACTCCG,0.487
20,AACCGGTC,0.198
21,ATCCAGAT,-0.146
22,GTCGGAAC,0.413
23,ACATCGAG,-0.288
24,ATTATAGC,-0.086
25,CATTTCCC,0.161

row,Sequence,PBM E-score
1,GTGGAGCA,-0.158
2,CCGCCGGC,0.41
3,AACCCGGG,0.319
4,AGTCAACC,-0.0996
5,GGGCCGGA,0.418
6,ACTCTAAT,-0.121
7,CAACCGGG,0.215
8,ATCGGAGA,0.455
9,AATGCCGG,0.421
10,GCCAGAGA,-0.194
11,AATAATAT,0.23
12,CAACAGAG,-0.0308
13,ACTCTGTA,-0.175
14,CGACTGCC,0.0706
15,ATGACGAG,-0.153
16,ACCTCCGA,0.454
17,CAGGTCAG,-0.0413
18,ATTTCCGA,0.446
19,AATTCTGT,-0.0602
